This excerpt belongs to a sample that is enriched for hits.
15-hLO-2 inh: inhibitors of human 15-lipoxygenase 2 (ALOX15B); purified 15hLO-2, xylenol orange hydroperoxide absorbance; Potency, µM (titrated, usually from 57.1 µM), usual class: inhibitors; actives 0.56% (n = 110,000); AID 881; note: nearly all actives have a fitted effect of over 60% in size
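Purified human 15hLO-2 (50 nM) preincubated 15 min with compound, then 45 uM arachidonic acid for 90 min at RT in 25 mM Hepes pH 7.5, 0.01% Triton X-100. Hydroperoxide detected by Fe-xylenol orange; 573/405 nm absorbance ratio.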
ALOX15 inhib: 15-hLO (ALOX15) enzyme inhibition; Potency, µM (top dose mostly 57.1 µM), hits mostly inhibitors; actives 1.4% (n = 74,000); purified 15hLO-1, xylenol orange hydroperoxide absorbance; P16050; note: nearly all actives have a fitted effect of over 55% in size
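Quantitative HTS in 25 mM Hepes pH 7.5 containing 0.01% Triton X-100: human 15hLO-1 at 40 nM, arachidonic acid at 50 uM, 6 min turnover. Product quantified via ferrous oxidation/xylenol orange, 573:405 nm absorbance ratio.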
Hits are given with their value; . = inactive; ? = inconclusive; / = not tested or not shown; [ ] = another dose, or the depositor's remark. Calls come from the whole dose curve; as a rule, active = well fitted inhibition curve with a large enough effect; inconclusive = small, poorly fitted or top-dose-only effect; inactive = no such curve, though single readings can be large or run the other way.

SMILES | 15-hLO-2 inh | ALOX15 inhib
CCN(Cc1ccccc1)C(=O)CCCOc1ccccc1 | . | 4µM
Cc1ccc(CSCCNC(=O)CCSc2ccccc2)cc1 | . | /
Cc1c(C)c2c(c(C)c1O)CC[C@@](C)(C(=O)O)O2 | . | .
COC(=O)c1[nH]c2ccc(C)cc2c1NC(=O)Nc1ccccc1OC | . | 25.1µM
Cc1c2oc3c(C)ccc(C(=O)N[C@@H]4C(=O)N[C@H](C(C)C)C(=O)N5CCC[C@H]5C(=O)N(C)CC(=O)N(C)[C@@H](C(C)C)C(=O)O[C@@H]4C)c3nc-2c(C(=O)N[C@@H]2C(=O)N[C@H](C(C)C)C(=O)N3CCC[C@H]3C(=O)N(C)CC(=O)N(C)[C@@H](C(C)C)C(=O)O[C@@H]2C)c(N)c1=O | .[0.0915 µM] | 12.6µM
CCOC(=O)c1c(C)[nH]c(N=Nc2ccccc2)c1C | . | /
COCCNc1ncnc2ccc(-c3ccccc3OC)cc12 | . | .
NCC(=O)O | . | .
COc1cccc(Nc2ncc3nc(-c4cccs4)c(=O)n(-c4ccccc4)c3n2)c1 | . | .
COc1ccc(NC(=O)N(CCCN(C)C)Cc2cc3cc(OC)ccc3[nH]c2=O)cc1 | / | .
O=C(Nc1ccc(F)cc1)N(CCCN1CCOCC1)Cc1cc2cc3c(cc2[nH]c1=O)OCCO3 | . | .
O=C(CN1C(=O)COc2ccccc21)N1CCc2ccccc21 | . | .
CN1CCc2c(C#N)c(N3CCCCC3)nc(NCc3ccccc3)c2C1 | . | /
CCOC(=O)Cn1c(CN2CC(C)OC(C)C2)nc2c1c(=O)n(C)c(=O)n2C (configuration not stated) | / | 7.94µM
NC(N)=N/N=C\c1ccc(C2CCNCC2)cc1 | .[11.4 µM] | .[11.4 µM]
Cc1cccc(C)c1NC(=O)CN1C(=O)S/C(=C\c2cccn2C)C1=O | . | /
Cc1noc(C)c1COC(=O)[C@H](C)NS(=O)(=O)c1ccc(Cl)c(Cl)c1 | . | /
Cc1ccccc1NC(=O)CN1C(=O)S/C(=C\c2cccn2-c2cccc(C(=O)O)c2)C1=O | 25.1µM | /
O=C(OCC#CCSc1nnc(-c2ccccc2)o1)c1cccs1 | . | /
O=C(c1ccncc1)N1CCC2(CCN(Cc3ccccc3)CC2)CC1 | . | .
CC(=O)O[C@@H]1CC[C@]2(C)C(=C[C@@H]([C@@H]3C=C4C[C@@H](OC(C)=O)CC[C@]4(C)C4=C3[C@H]3C[C@@H]5O[C@@]6(CC[C@H](C)CO6)[C@@H](C)[C@@H]5[C@@]3(C)CC4)C3=C2CC[C@@]2(C)[C@H]4[C@@H](C)[C@]5(CC[C@H](C)CO5)O[C@@H]4C[C@H]32)C1 | .[11.4 µM] | .[11.4 µM]
CC(/C=C/C(=O)NO)=C\[C@@H](C)C(=O)c1ccc(N(C)C)cc1 | .[0.0915 µM] | /
S=C([S-])NCCNC(=S)[S-].[Zn+2] | ? | 12.6µM
O=C(c1cnccn1)N1CCC2(CC1)CN(c1cccc(-c3ccccc3)c1)C2 | . | .
O=C(O)C1=CCNCC1 | . | .
SMILES | 15-hLO-2 inh | ALOX15 inhib
O=C(c1cccc(F)c1)N1CCN(C(=O)c2cc(-c3ccc(Cl)cc3Cl)on2)CC1 | . | 15.8µM
[O-][N+]1=c2ccc(Nc3ccccc3)cc2=NC12CCCCC2 | . | 3.2µM
Cc1noc(C)c1COC(=O)Cc1ccc(Cl)c(Cl)c1 | . | 25µM
COc1cc2cc3c4cc(OC)c(OC)cc4cc[n+]3c(C)c2cc1OC | . | .
COc1ccc(Nc2ccc3c(c2)=NC2(CCCCC2)[N+]=3[O-])cc1 | . | ?
CC1=CC(C)(C)N2C(=O)C3(N=C(N)NC(Nc4ccccc4)=N3)c3cc(C)cc1c32 (configuration not stated) | . | 25µM
Cc1ccc(NC(=O)CSCC(N)=O)cc1C | . | 6.3µM
Cc1ccc(-c2nc3cnccn3c2Nc2ccc3c(c2)OCCO3)o1 | . | 25.1µM
C=C(Nc1ccc(OCC)cc1)Nc1ccc(OCC)cc1 | .[0.0915 µM] | /
Cc1nn(-c2ccccn2)c2nc(-c3cccs3)cc(C(=O)NCc3ccco3)c12 | . | /
O=C(c1csnn1)N1CCC[C@@]2(CCN(C(c3ccccc3)c3ccccc3)C2)C1 | . | .
CN(C)c1ccc(-c2cncnc2NCc2ccccc2)cc1 | . | .
O=C1NC(=O)[C@@]2(CCOc3ccc(F)cc32)N1 | .[0.0915 µM] | /
O=C(C1COc2ccccc2O1)N1CCc2ccccc21 (configuration not stated) | . | 16µM
Cn1c(NCc2ccccc2O)nc2ccccc21 | . | .
CCN(CC)C[C@@H](O)CN1CCCCc2nc(C)c(C)cc21 | / | .[11.4 µM]
Cc1cccc(C)c1 | . | .
COc1ncc2nc(-c3cc(F)cc(F)c3)c(=O)n(C[C@H]3CCCO3)c2n1 | . | .
N#CC1=C(N)OC2=C(C(=O)CCC2)C12CCN(C(=O)OCc1ccccc1)CC2 | . | 25.1µM
O=C(OCC#CCSc1nnc(-c2ccc(Br)cc2)o1)c1ccco1 | . | 3.2µM
Cc1ccc(NC(=O)Nc2cccs2)c(Cl)c1 | . | /
c1csc(CNc2nc(-c3ccoc3)nc3ccccc23)c1 | . | ?
CC(C)(C)NC[C@@H](O)COc1ccccc1C1CCCC1 | . | .
O=C(O)c1ccc(Nc2ccnc3cc(Cl)ccc23)cc1O | .[11.4 µM] | .[11.4 µM]
Clc1ccc(NNc2ccnc3cc(Cl)ccc23)cc1 | 15.8µM | /
COc1cc(/C=N/N(C)c2ccccc2)cc(Cl)c1O | 10µM | /
CCOC(=O)c1c(C)[nH]c(C=Nc2ccccc2)c1O | . | 5.01µM
CCc1ccc(NC(=O)Nc2cccs2)cc1 | . | 25.1µM
O=C(O)CCCC(=O)N(Cc1ccccc1)Cc1ccccc1 | . | .[11.4 µM]

Source: PubChem (National Center for Advancing Translational Sciences (NCATS))
